Targets with a hit are over-represented here; the source holds about 7,900 in all. About 0.6% of all pairs of compound and target were hits. A number with no mark means an inactive call.
Legend:
Experiment in all cases: log2 fold change, soluble protein after heating vs DMSO (PISA); higher = thermal stabilisation; K562 cells, 10 uM, 30 min; active = over 0.2 and 3.5 SD of the protein, either way, in both replicates (recomputed)
[1] = compound: CS(=O)(=O)c1ccc(-c2cnc(N)c(C(=O)Nc3ccccc3)n2)cc1
Procedure, shortened: (§1)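 K562 cells (2×10^6 cells/mL) were treated with 10 μM compound for 30 min, and aliquots were heated for 3 min over 48°C-58°C. Pooled aliquots were extracted in PBS with 0.5% NP-40 at 4°C, and the supernatant after 21,000xg for 90 min was measured by TMTpro 16plex LC-MS/MS with channel sums equalised. Reported thermal stability, relative to control samples and from duplicates, is a log2 fold change.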

[2] = compound: C[C@@H](Oc1cc(-c2cnn(C3CCNCC3)c2)cnc1N)c1c(Cl)ccc(F)c1Cl [crizotinib]
Procedure, shortened: as §1

[3] = compound: C[C@@H]1COCCN1C2=NC(=NC(=C2)C3(CC3)S(=O)(=O)C)C4=C5C=CNC5=CC=C4
Procedure, shortened: as §1

[4] = compound: C[C@H](C1=CC=C(C=C1)C(=O)NC2=C3C=CNC3=NC=C2)N
Procedure, shortened: as §1

[5] = compound: C[C@H](Nc1ncnc2nc[nH]c12)c1cc2cccc(Cl)c2c(=O)n1-c1ccccc1 [duvelisib]
Procedure, shortened: as §1

[6] = compound: Cc1cc(Nc2cc(CN3CCOCC3)c3nc(C)c(Cc4ccc(Cl)cc4F)n3n2)n[nH]1 [gandotinib]
Procedure, shortened: as §1

[7] = compound: Cc1cc(Nc2cc(N3CCN(C)CC3)nc(Sc3ccc(NC(=O)C4CC4)cc3)n2)n[nH]1 [tozasertib]
Procedure, shortened: as §1

[8] = compound: Cc1cc(SCc2sc(-c3ccc(C(F)(F)F)cc3)nc2C)ccc1OCC(=O)O
Procedure, shortened: as §1

[9] = compound: Cc1ccc(-n2nc(C(C)(C)C)cc2NC(=O)Nc2ccc(OCCN3CCOCC3)c3ccccc23)cc1 [doramapimod]
Procedure, shortened: as §1

[10] = compound: Cc1ccc(C(=O)N(CCCN)[C@@H](c2nc3cc(Cl)ccc3c(=O)n2Cc2ccccc2)C(C)C)cc1 [ispinesib]
Procedure, shortened: as §1

Sequence of UniProt P32019 (P32019 whole entry, looked up): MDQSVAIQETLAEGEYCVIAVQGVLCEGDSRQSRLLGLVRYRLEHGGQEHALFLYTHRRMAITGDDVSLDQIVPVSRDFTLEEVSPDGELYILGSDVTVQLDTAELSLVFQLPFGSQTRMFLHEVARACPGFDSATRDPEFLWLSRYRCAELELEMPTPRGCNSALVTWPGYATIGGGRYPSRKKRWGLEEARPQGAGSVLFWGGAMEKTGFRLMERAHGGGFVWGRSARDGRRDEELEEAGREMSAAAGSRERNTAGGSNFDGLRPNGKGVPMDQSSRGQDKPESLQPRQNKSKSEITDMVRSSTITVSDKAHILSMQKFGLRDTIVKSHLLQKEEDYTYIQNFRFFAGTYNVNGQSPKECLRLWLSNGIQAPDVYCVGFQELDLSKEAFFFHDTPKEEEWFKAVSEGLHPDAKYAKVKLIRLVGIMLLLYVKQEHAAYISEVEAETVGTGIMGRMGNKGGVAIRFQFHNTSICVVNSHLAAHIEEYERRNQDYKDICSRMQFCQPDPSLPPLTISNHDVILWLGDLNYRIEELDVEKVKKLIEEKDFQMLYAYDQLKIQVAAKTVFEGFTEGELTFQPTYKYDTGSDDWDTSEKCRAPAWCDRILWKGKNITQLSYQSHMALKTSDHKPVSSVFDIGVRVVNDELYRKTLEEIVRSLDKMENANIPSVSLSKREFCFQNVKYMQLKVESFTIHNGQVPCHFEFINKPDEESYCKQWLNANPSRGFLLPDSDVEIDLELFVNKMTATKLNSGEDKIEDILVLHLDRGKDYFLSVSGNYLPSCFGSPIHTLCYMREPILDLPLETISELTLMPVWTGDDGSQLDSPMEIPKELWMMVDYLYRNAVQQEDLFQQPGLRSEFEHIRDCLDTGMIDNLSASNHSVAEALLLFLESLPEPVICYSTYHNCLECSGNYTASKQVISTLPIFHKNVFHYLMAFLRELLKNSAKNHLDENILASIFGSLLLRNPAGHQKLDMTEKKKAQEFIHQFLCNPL
Sequence of UniProt Q9NQG6 (Q9NQG6 whole entry, looked up): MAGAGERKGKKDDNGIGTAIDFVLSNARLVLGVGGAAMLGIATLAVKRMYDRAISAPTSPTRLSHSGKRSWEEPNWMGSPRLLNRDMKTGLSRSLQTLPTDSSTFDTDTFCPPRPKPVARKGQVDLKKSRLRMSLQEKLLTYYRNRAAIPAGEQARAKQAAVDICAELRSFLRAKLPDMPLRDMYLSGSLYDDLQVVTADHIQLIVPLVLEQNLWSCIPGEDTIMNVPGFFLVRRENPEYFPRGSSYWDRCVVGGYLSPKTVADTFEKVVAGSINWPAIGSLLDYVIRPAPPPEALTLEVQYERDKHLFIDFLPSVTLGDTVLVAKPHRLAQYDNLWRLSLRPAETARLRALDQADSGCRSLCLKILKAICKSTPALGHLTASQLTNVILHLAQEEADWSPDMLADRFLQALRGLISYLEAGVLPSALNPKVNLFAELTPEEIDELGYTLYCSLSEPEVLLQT
Sequence of UniProt P49137 (P49137 whole entry, looked up): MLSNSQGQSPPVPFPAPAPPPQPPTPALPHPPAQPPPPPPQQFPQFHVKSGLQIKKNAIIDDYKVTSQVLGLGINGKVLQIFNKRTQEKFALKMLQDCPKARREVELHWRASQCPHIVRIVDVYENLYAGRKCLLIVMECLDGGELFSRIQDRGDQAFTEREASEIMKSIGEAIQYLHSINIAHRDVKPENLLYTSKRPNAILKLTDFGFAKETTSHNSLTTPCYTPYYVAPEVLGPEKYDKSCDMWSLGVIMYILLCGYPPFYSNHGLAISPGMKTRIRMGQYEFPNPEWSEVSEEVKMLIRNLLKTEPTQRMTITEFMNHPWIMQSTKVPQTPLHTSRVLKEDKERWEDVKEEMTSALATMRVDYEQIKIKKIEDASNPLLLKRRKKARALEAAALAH
Sequence of UniProt P50851 (P50851 whole entry, looked up): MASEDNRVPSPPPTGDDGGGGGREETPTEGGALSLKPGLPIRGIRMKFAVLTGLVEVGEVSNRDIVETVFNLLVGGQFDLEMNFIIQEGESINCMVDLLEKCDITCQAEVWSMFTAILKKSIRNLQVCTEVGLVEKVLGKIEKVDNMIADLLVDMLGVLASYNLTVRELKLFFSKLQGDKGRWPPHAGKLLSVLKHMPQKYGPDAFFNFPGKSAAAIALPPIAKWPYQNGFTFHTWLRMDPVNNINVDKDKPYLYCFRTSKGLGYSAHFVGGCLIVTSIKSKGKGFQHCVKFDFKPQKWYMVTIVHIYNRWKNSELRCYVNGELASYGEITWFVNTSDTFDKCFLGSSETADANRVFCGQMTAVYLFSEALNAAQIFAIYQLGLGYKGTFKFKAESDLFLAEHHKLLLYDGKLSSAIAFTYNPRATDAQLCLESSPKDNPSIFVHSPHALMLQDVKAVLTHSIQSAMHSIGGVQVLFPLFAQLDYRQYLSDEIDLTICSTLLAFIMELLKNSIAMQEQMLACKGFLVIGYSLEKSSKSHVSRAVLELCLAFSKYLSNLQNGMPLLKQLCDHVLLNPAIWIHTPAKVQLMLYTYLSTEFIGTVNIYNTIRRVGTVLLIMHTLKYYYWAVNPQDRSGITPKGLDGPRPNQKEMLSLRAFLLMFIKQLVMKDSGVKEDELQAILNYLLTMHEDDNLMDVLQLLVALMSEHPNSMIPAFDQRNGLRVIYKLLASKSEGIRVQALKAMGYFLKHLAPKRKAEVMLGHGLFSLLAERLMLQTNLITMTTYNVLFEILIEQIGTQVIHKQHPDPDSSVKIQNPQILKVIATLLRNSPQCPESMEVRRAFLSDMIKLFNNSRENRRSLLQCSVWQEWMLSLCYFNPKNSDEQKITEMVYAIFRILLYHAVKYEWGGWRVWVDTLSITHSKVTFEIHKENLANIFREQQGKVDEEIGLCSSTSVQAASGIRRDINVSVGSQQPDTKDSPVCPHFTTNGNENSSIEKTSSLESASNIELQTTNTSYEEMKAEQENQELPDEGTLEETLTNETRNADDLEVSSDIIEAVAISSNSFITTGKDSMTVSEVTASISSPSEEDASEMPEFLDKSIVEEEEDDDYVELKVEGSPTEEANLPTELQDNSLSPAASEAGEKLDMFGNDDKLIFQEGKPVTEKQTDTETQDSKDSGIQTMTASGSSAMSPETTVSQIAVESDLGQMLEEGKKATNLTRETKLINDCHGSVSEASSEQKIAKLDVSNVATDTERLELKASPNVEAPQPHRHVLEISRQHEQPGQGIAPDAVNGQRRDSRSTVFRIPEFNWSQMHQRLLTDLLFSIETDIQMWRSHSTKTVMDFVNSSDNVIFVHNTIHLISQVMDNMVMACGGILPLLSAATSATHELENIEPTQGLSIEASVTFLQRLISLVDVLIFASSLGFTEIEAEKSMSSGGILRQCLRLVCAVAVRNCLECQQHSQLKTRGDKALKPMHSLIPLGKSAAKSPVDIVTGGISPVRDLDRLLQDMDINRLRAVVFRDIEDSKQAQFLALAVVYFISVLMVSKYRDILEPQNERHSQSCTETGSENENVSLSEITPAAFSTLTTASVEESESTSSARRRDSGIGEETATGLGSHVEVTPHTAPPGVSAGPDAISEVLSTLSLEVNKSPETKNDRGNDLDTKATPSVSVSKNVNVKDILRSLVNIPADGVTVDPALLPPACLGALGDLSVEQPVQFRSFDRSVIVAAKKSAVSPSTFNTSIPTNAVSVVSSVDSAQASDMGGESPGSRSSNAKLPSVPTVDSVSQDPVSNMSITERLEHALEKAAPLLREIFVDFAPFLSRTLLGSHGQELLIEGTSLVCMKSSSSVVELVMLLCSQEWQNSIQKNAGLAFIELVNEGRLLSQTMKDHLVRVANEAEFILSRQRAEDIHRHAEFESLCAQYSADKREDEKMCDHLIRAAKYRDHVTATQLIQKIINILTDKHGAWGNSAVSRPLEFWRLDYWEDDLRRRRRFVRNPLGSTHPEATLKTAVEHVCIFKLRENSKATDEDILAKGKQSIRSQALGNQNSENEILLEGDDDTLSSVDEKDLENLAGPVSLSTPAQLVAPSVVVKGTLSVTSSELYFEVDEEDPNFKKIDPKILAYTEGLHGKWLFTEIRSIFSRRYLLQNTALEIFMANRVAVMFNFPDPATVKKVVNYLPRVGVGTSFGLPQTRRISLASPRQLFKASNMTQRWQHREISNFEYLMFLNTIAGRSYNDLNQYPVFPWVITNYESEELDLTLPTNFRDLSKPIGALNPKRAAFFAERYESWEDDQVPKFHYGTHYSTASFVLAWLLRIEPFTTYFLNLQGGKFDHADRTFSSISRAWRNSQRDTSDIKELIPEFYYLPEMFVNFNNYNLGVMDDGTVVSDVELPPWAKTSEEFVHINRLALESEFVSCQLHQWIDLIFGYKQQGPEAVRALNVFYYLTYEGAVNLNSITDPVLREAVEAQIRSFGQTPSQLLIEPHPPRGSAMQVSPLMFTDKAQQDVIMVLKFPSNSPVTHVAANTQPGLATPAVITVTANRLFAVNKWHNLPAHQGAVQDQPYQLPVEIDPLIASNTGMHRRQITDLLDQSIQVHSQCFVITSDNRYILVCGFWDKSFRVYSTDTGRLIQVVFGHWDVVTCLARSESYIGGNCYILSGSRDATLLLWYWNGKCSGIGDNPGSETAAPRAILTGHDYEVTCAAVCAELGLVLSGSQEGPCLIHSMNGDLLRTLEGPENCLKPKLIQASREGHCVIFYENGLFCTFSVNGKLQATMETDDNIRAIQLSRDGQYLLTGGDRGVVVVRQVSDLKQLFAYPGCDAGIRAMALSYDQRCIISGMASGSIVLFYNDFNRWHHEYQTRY
Sequence of UniProt Q96AQ8 (Q96AQ8 whole entry, looked up): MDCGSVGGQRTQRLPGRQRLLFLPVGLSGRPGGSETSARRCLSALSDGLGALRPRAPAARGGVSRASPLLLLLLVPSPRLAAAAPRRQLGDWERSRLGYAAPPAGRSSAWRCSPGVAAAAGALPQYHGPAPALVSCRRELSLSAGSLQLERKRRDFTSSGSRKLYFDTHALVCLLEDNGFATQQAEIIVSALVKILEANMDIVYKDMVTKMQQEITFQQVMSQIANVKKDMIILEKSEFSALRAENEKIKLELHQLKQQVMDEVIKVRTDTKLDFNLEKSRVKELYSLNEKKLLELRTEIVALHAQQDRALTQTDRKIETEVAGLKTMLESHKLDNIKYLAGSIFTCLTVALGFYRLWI

Target | log2 fold change [1] | log2 fold change [2] | log2 fold change [3] | log2 fold change [4] | log2 fold change [5] | log2 fold change [6] | log2 fold change [7] | log2 fold change [8] | log2 fold change [9] | log2 fold change [10]
MARCKSL1 (UniProt P49006) | 0.032 | 0.09 | -0.006 | -0.094 | 0.025 | -0.006 | -0.033 | -0.074 | -0.047 | 0.071
LUC7L2 (UniProt Q9Y383) | -0.083 | 0.02 | 0.053 | -0.439 (active) | -0.002 | 0.031 | 0.065 | 0.03 | -0.03 | 0.111
MIF (UniProt P14174) | -0.027 | 0.025 | 0.111 | -0.048 | 0.197 | 0.079 | -0.019 | -0.025 | -0.019 | 0.055
MIEN1 (UniProt Q9BRT3) | 0.03 | 0.152 | 0.314 (active) | -0.193 | 0.208 | 0.026 | 0.12 | 0.032 | 0.029 | 0.235
MCCC2 (UniProt Q9HCC0) | -0.004 | 0.028 | 0.027 | -0.053 | 0.054 | 0.051 | -0.011 | -0.022 | 0 | 0.047
MFF (UniProt Q9GZY8) | -0.03 | -0.051 | -0.052 | -0.023 | 0.005 | -0.036 | -0.053 | -0.085 | -0.018 | -0.088
LRBA (UniProt P50851) | 0.018 | -0.054 | 0.037 | -0.005 | 0.012 | -0.094 | -0.006 | 0.011 | 0.012 | -0.078
MARK3 (UniProt P27448) | -0.042 | -0.394 (active) | -0.039 | 0.063 | -0.013 | -0.194 | -0.187 | 0.089 | 0.073 | -0.173
MAPKAPK2 (UniProt P49137) | -0.032 | -0.082 | 0.035 | -0.019 | 0.006 | -0.066 | -0.018 | 0.006 | 0.147 | -0.003
LNPK (UniProt Q9C0E8) | -0.016 | 0.077 | 0.007 | -0.036 | -0.017 | -0.022 | 0.002 | -0.085 | -0.044 | 0.022
MICU2 (UniProt Q8IYU8) | 0.014 | -0.173 | -0.026 | 0.108 | -0.045 | -0.062 | -0.036 | 0.035 | -0.009 | -0.213
LTV1 (UniProt Q96GA3) | 0.006 | -0.143 | -0.189 | 0.294 | -0.087 | 0.199 | 0.035 | 0.009 | 0.128 | -0.271
MCUR1 (UniProt Q96AQ8) | 0.041 | 0.082 | 0.1 | 0.044 | 0.06 | -0.021 | 0.043 | -0.017 | -0.002 | 0.255
INTS7 (UniProt Q9NVH2) | 0.009 | -0.133 | -0.053 | -0.054 | 0 | 0.211 | 0.008 | 0.014 | -0.091 | -0.036
ILF3 isoform 7 (UniProt Q12906) | -0.159 | -0.074 | -0.181 | 0.286 | -0.092 | 0.1 | 0.039 | -0.001 | 0.118 | 0.034
IK (UniProt Q13123) | -0.041 | 0.021 | -0.037 | 0.186 | 0.034 | 0.022 | 0.05 | -0.007 | 0.016 | 0.065
MAP3K7 (UniProt O43318) | 0.093 | -0.193 | -0.035 | 0.135 | 0.08 | -0.036 | -0.011 | 0.118 | -0.001 | -0.029
MIEF1 (UniProt Q9NQG6) | 0.088 | -0.31 (active) | -0.005 | -0.046 | 0.096 | 0.095 | -0.038 | 0.065 | 0.007 | -0.489 (active)
LARP1 (UniProt Q6PKG0) | -0.04 | -0.097 | -0.172 | 0.134 | -0.121 | 0.026 | -0.001 | 0.01 | 0.06 | -0.166
IRF3 (UniProt Q14653) | -0.146 | 0.007 | 0.056 | -0.027 | 0.067 | -0.068 | 0.039 | 0.053 | -0.038 | 0.022
MED16 (UniProt Q9Y2X0) | -0.04 | -0.072 | -0.071 | 0.06 | -0.053 | -0.098 | -0.096 | 0.063 | 0.08 | -0.097
LUC7L (UniProt Q9NQ29) | -0.009 | -0.028 | -0.033 | -0.001 | -0.042 | 0.199 | 0.06 | 0.033 | 0.029 | -0.007
INPP5B (UniProt P32019) | 0.057 | -0.096 | -0.02 | 0.042 | -0.045 | 0.017 | 0.151 | 0.029 | 0.095 | -0.005
METTL18 (UniProt O95568) | 0.003 | -0.043 | 0.053 | -0.012 | 0.004 | -0.045 | -0.115 | 0.012 | -0.001 | 0.004
MEPCE (UniProt Q7L2J0) | -0.006 | 0.111 | 0.03 | -0.005 | -0.005 | -0.051 | 0.094 | 0.04 | -0.22 | -0.065
LDAH isoform 2 (UniProt Q9H6V9) | 0.052 | -0.308 (active) | 0.064 | -0.035 | 0.001 | -0.001 | -0.047 | 0.204 | 0.019 | -0.438 (active)
IPO9 (UniProt Q96P70) | -0.04 | -0.031 | 0.051 | -0.042 | 0.007 | -0.146 | 0.143 | 0.041 | 0.008 | 0.062
KDM3B (UniProt Q7LBC6) | 0.045 | 0.001 | 0.086 | -0.044 | 0.015 | -0.045 | 0.06 | 0.012 | -0.077 | 0.015
IPO11 isoform 2 (UniProt Q9UI26) | 0.037 | 0 | -0.015 | -0.082 | 0.041 | -0.076 | 0.025 | 0.007 | -0.028 | 0.051
LTO1 (UniProt Q8WV07) | 0.011 | 0.048 | -0.083 | -0.063 | 0.078 | -0.026 | -0.007 | -0.042 | 0.032 | 0.051

From the supplement of paper PMC10849652
